NSD2 inh = blocks human histone methyltransferase NSD2. NSD2 peptide methylation, AlphaScreen, 120 min. inhibition, % at 12.5 µM. 310,000 compounds, 0.54% hits. AID 743445; in the data active means inhibition above about 50%
SUMO Mot1 rescue = blocks SUMOylation pathway, rescuing yeast Mot1-301 growth | 320,000 compounds, 1% hits | S. cerevisiae Mot1-301 growth rescue, ATP luminescence, 38.5C; percent above DMSO median, 100 means doubled | growth rescue, % at 18.8 µM | AID 2716;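 active means every valid replicate shows activation above 250% relative to neutral control wells; inactive means the rest, any valid replicate at or below 250%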;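 further: OY570 slx delta 5 strain wells were the positive control but not used for scaling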
CDK5 inh = blocks human CDK5/p35 kinase activity. Q00535+Q15078. Recombinant CDK5/p35, ADP-Glo luminescence, 60 min. inhibition, % at 10 µM. 330,000 compounds, 0.01% hits. AID 488839;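 active means highest replicate inhibition of at least 50% and at least 75% of replicates reaching 50%; inconclusive means only one of the two criteria met; inactive means both criteria failed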;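 further: plate controls were DMSO neutral control for no effect and GW8510 at 10 µM for full effect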
Target sequence (Q00535 whole entry, looked up): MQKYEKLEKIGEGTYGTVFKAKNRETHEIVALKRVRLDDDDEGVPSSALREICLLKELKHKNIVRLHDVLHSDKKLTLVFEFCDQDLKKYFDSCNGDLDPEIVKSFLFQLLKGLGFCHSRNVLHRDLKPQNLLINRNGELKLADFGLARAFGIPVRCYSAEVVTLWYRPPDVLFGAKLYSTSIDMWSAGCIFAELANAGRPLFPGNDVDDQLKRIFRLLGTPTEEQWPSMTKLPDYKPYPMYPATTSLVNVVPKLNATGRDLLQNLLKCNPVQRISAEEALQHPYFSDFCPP
Target sequence (Q15078 whole entry, looked up): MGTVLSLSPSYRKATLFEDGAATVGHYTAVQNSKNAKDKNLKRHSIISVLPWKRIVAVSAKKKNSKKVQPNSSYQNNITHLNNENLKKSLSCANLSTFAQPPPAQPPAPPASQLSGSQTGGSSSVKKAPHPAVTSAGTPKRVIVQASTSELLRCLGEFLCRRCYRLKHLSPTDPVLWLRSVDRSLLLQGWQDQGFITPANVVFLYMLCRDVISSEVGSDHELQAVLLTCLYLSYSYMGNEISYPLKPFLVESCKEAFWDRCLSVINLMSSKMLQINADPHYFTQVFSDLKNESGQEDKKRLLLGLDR
Casp6 inh = inhibitors of human caspase-6; 350,000 compounds, 0.53% hits; inhibition, % at 12.5 µM; P55212; purified caspase-6, Z-VEID-R110 cleavage fluorescence;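 active means mean inhibition across replicates at least about 35%, with every replicate also reaching that limit, limit read from the data; inconclusive means only one of the two criteria met; inactive means neither criterion met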;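 further: 0% = median of neutral control wells and 100% = no fluorescence left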
ALR inh = blocks human ALR sulfhydryl oxidase activity. P55789. purified ALR, DTT oxidation, H2O2 HRP-luminol luminescence. inhibition, % (test concentration not listed). 290,000 compounds, 3.8% hits. AID 485317;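 active means mean replicate inhibition above about 79%, with every replicate also reaching it, limit read from the data; inconclusive means only one of the two criteria met; inactive means mean below limit and not every replicate reaching it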
N-glyco inh = blocks N-linked glycosylation in D54 reporter cells; D54 ERlucT glycosylation luciferase reporter, 24 h; percent of 100 nM tunicamycin response; reporter increase, % at 12.5 µM; 360,000 compounds, 0.23% hits; AID 588692;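 active means mean luciferase reporter signal, scaled so untreated is 0 and the glycosylation-blocking control 100, at or above a set limit in every replicate; inconclusive means mean reaches the limit but not every replicate does; inactive means mean below the limit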;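 further: luciferase carries N-glycosylation sites so blocking glycosylation raises the light; 0% = median of neutral control wells and 100% = median of 100 nM tunicamycin wells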
The depositor's hits bear a star; ? = inconclusive; . = not tested or not shown. Shown are actives, neighbours in structure and some others; about 3.9% of the full set was active somewhere.

SMILES	NSD2 inh	SUMO Mot1 rescue	CDK5 inh	Casp6 inh	ALR inh	N-glyco inh
CO[C@H]1CN(C)C(=O)c2cc(NC(=O)NC3CCCCC3)ccc2OC[C@@H](C)N(C)C[C@@H]1C	.	.	.	2	.	.
Cc1ccc(-n2nc3c(=O)n(CCCC(=O)NCc4ccc(F)cc4)nc(C)c3c2C)cc1	1	3	-1	0	-2	1
Cc1ccc2cc(/C=C/C(=O)c3ccco3)c(Cl)nc2c1	2	-6	.	-1	11	21
COc1cccc(-c2cn(CC[C@H]3CC[C@@H](NC(=O)CN(C)C)[C@H](CO)O3)nn2)c1	.	.	.	-2	.	.
O=C(NCC(c1ccco1)N1CCc2ccccc21)c1ccc([N+](=O)[O-])cc1 (configuration not stated)	-1	-10	-1	72*	24	1
COc1ccc(NCc2cc(=O)[nH]c3ccccc23)cc1	0	-20	-1	0	99*	0
COc1ccc(-c2cnc(N)nc2-c2ccc(OCc3ccccc3)cc2O)cc1	3	14	3	-5	-26	0
CSc1ccc(C(=O)C2CCCN(C(=O)CN3CCOC3=O)C2)cc1 (configuration not stated)	0	-15	-1	-1	-9	1
CSc1cccc(CN2CCC(CO)(Cc3ccccc3)CC2)c1	-1	459*	2	0	-2	-1
Cc1cc(C)n2nc(C(=O)N3CCCC(Nc4ccc(C(C)C)cc4)C3)cc2n1 (configuration not stated)	4	-9	1	1	97*	-2
COc1ccccc1Cn1[nH]nnc1=S	101*	13	0	1	40	1
COc1cc(/C=C2\SC(N3CCC(C)CC3)=NC2=O)ccc1O	18	-8	2	2	90*	9
O=C(CSC1=NCCS1)Nc1ccccc1F	0	-2	-1	.	99*	2
C[C@H]1CN([C@@H](C)CO)C(=O)Cc2cc(NC(=O)NC3CCCCC3)ccc2O[C@H]1CN(C)Cc1ccc(-c2ccccc2)cc1	.	.	.	42*	.	.
COc1ccccc1N(O)C1CC(=O)N(c2ccc(Br)cc2)C1=O (configuration not stated)	.	-5	-2	.	.	1
Cc1cc(C(=O)CN2C(=O)CCC2=O)c(C)n1Cc1ccccc1	1	15	-9	.	94*	.
Cc1ccc(NC(=O)CN2C(=O)N/C(=C/c3cc(C)n(-c4ccc(C(=O)O)cc4)c3C)C2=O)cc1	40	.	-2	54*	.	2
CCCNC(=O)C[C@H]1CC[C@@H]2[C@H](COc3ccc(NC(=O)C4CCOCC4)cc3C(=O)N2C)O1	.	.	.	-2	.	.
C=CCn1c(SCC(=O)Nc2ccccc2OC)nc(O)c(CC)c1=O	2	4	-2	.	.	3
O=C(C[C@@H]1C[C@H]2c3cc(NC(=O)c4cccnc4)ccc3O[C@H]2[C@H](CO)O1)NC1CCCCC1	.	.	.	10	.	.
C[C@@H]1CN([C@H](C)CO)C(=O)c2cc(C3=CCCC3)cnc2O[C@@H]1CN(C)Cc1ccccc1	.	.	.	-2	.	.
COc1ccc(N2CCN(C(=O)C3CC(O)CN3S(=O)(=O)c3ccc([N+](=O)[O-])cc3)CC2)cc1 (configuration not stated)	0	-6	0	1	84*	-5
Cc1cc(N=Nc2ccc(Cl)cc2)cc(CN2CCCC2)c1O	42	68	-2	-5	99*	-3
CN1CCN(S(=O)(=O)c2ccc(N)cc2)CC1	.	-10	0	-1	96*	1
CCC(=O)Nc1cc(C(=O)OCC(=O)c2ccc(Cl)cc2Cl)ccc1C	-1	6	-2	.	-1	-1
SMILES	NSD2 inh	SUMO Mot1 rescue	CDK5 inh	Casp6 inh	ALR inh	N-glyco inh
COc1ccc(CN(C)C[C@H]2Oc3c(NC(=O)CCCCCC(=O)Nc4ccccc4N)cccc3C(=O)N([C@H](C)CO)C[C@@H]2C)cc1	.	.	.	0	.	.
CCOC(=O)c1[nH]c2ccc(C)cc2c1N=CN(CC)CC	6	1	2	.	99*	1
CC1OC(CC(=O)O)CC2=C1C(=O)c1c(O)cccc1C2=O (configuration not stated)	95*	.	2	93*	.	-21
Cc1noc(C)c1NC(=O)N(C)C[C@@H]1Oc2c(NC(=O)Nc3cccc4ccccc34)cccc2C(=O)N([C@@H](C)CO)C[C@@H]1C	.	.	.	2	.	.
COc1ccc(-c2nc(CSCC(=O)N3CCN(C4CCCCC4)CC3)c(C)o2)cc1OC	.	6	-1	-10	.	-2
CCC1=NN2C(=N)/C(=C/c3c(C)nn(-c4ccccc4)c3Cl)C(=O)N=C2S1	4	5	-1	2	54	0
CCc1c(C)c2cc(Cl)c(O)c(CN(C)C)c2oc1=O	0	-4	0	8	23	0
COc1ccc(NC(=S)NN(C)C(=S)Nc2ccc(OC)cc2)cc1	1	-7	-3	.	99*	25
C/C(=C\c1ccc(N)cc1)c1nc2ccccc2[nH]1	1	-21	1	.	99*	-3
CCCNC(=O)C(Cc1ccccc1)NS(=O)(=O)c1ccc2c(c1)CCC(=O)N2 (configuration not stated)	.	308	-4	1	84*	1
COc1cnc(-c2ccccn2)nc1Oc1ccccc1	1	-5	-2	8	-1	0
Cn1nc(-c2ccc(Cl)cc2)c2cc(C(=O)NCCN3CCOCC3)sc21	.	7	-3	0	93*	1
C[C@@H]1CN([C@H](C)CO)C(=O)c2cc(C#CC3CC3)cnc2O[C@@H]1CN(C)C(=O)CC1CC1	.	.	.	-1	.	.
O=C(O)c1cc(NS(=O)(=O)c2ccc3ccccc3c2)ccc1O	0	-12	-1	7	48	-2
O=C(CSc1nc(O)cc(=O)[nH]1)N1CCCc2ccccc21	.	-8	0	.	99*	1
O=C(C[C@H]1C[C@H]2c3cc(NC(=O)C4CCC4)ccc3O[C@H]2[C@@H](CO)O1)NCc1ccncc1	.	.	.	3	.	.
CCN(CC)CCCNC(=O)C1CCC(CNS(=O)(=O)c2c(C)cc(C)cc2C)CC1 (configuration not stated)	21	19	0	-9	.	-3
CC(=O)N1[C@H](Cc2ccccc2)C=C[C@]1(C)C(=O)NCCc1c[nH]c2ccccc12	.	5	0	0	99*	1
O=C(NN=Cc1ccc(F)cc1)C1CC1	-1	.	1	4	.	0
Cc1ccc(C(=O)NCC(=O)N2CCN(c3ccccc3O)CC2)s1	-4	.	.	0	.	1
CC(C)CCNc1ncnc2c1nnn2Cc1ccccc1	25	-5	0	-1	2	-2
COc1cccc(-c2nc(CS(=O)CC(=O)NCc3ccccc3)c(C)o2)c1 (configuration not stated)	.	-3	0	2	100*	1
COc1ccc(-c2coc3c(C(=O)NCCN(C)C)cccc23)c(C)c1	5	.	.	-4	.	-2
O=C(NC1CCCCC1)N[C@@H]1CC[C@@H](CCNS(=O)(=O)c2ccccc2)O[C@@H]1CO	.	.	.	-23	.	.
COC(=O)Nc1ccc(Oc2ccccc2)cc1	-2	278*	0	.	-4	-3

Source: PubChem BioAssay (Broad Institute)
